Compound activity: PubChem, several laboratories
An excerpt weighted towards active compounds, which were near 1.2% of everything screened.
COUP-TFII inh = blocks human COUP-TFII nuclear receptor | HEK293T NGFI-A luciferase reporter, luminescence | inhibition, % at 8.6 µM | AID 686940 | 0.7% of 370,000 active | P24468;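 active means inhibition above a per-plate cutoff, mean inhibition of test wells between control levels plus 3 SD, cut at about 38% in these data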;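 further: cells cotransfected with COUP-TFII expression vector driving the NGFI-A reporter; 0% = median of COUP-TF2 test wells and 100% = reporter-only cells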
LRH-1 inv ag = NR5A2 inverse agonism in reporter assay; O00482; HEK293T StAR-luciferase reporter, LRH-1 transfected, 24 h; inhibition, % at 3.6 µM; 0.13% of 360,000 active;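 active means inhibition above the mean inhibition of all tested compounds plus 3 SD, cut at about 73% in these data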;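 further: 0% = DMSO wells and 100% = reporter-only cells lacking LRH-1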
SRC3 inh = inhibits human SRC3 coactivator. Q9Y6Q9. HEK293 GAL4-SRC3 luciferase reporter, luminescence. inhibition, % at 3.6 µM. 0.17% of 360,000 active. AID 588352;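 active means inhibition above a per-campaign cutoff, the mean of all compounds plus 3 SD, cut at about 60% in these data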;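 further: 0% = DMSO-treated cells and 100% = gossypol-treated cells at 36 µM; higher means less SRC3-driven luciferase light from the GAL4 reporter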
NCOA1 inh = inhibitors of human steroid receptor coactivator 1 (SRC1) | Q15788 | HEK293 GAL4-SRC1 luciferase reporter, luminescence | inhibition, % at 3.6 µM | 0.12% of 360,000 active;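 active means inhibition above the campaign mean plus 3 SD, with each screening campaign given its own cutoff, cut at about 60% in these data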;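 further: 0% = DMSO treated cells and 100% = gossypol at 36 µM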
Efflux pump mplx = antifungal efflux pump inhibition, Nile Red retention; S. cerevisiae Candida pump triplex; inhibition, % at 10 µM; 0.44% of 330,000 active;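 active means plate passing quality check with inhibition over a set limit, or well fluorescence over plate mean plus 4 SD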;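 further: Nile Red retained in pooled yeast measured as flow cytometry median fluorescence; 0% = buffer negative control and 100% = Enniatin B positive control; higher means more Nile Red kept so more efflux inhibition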
SRC2 inh = inhibits human steroid receptor coactivator 2 | Q15596 | HEK293 GAL4-SRC2 luciferase reporter, luminescence | 0.17% of 370,000 active | inhibition, % at 9 µM;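 active means inhibition above the mean inhibition of all tested compounds plus 3 SD, set per campaign, cut at about 52% in these data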;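 further: 0% = DMSO treated cells and 100% = cells given Gossypol at 36 µM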
Target sequence (Q15596 whole entry, looked up, the tested form may be a part): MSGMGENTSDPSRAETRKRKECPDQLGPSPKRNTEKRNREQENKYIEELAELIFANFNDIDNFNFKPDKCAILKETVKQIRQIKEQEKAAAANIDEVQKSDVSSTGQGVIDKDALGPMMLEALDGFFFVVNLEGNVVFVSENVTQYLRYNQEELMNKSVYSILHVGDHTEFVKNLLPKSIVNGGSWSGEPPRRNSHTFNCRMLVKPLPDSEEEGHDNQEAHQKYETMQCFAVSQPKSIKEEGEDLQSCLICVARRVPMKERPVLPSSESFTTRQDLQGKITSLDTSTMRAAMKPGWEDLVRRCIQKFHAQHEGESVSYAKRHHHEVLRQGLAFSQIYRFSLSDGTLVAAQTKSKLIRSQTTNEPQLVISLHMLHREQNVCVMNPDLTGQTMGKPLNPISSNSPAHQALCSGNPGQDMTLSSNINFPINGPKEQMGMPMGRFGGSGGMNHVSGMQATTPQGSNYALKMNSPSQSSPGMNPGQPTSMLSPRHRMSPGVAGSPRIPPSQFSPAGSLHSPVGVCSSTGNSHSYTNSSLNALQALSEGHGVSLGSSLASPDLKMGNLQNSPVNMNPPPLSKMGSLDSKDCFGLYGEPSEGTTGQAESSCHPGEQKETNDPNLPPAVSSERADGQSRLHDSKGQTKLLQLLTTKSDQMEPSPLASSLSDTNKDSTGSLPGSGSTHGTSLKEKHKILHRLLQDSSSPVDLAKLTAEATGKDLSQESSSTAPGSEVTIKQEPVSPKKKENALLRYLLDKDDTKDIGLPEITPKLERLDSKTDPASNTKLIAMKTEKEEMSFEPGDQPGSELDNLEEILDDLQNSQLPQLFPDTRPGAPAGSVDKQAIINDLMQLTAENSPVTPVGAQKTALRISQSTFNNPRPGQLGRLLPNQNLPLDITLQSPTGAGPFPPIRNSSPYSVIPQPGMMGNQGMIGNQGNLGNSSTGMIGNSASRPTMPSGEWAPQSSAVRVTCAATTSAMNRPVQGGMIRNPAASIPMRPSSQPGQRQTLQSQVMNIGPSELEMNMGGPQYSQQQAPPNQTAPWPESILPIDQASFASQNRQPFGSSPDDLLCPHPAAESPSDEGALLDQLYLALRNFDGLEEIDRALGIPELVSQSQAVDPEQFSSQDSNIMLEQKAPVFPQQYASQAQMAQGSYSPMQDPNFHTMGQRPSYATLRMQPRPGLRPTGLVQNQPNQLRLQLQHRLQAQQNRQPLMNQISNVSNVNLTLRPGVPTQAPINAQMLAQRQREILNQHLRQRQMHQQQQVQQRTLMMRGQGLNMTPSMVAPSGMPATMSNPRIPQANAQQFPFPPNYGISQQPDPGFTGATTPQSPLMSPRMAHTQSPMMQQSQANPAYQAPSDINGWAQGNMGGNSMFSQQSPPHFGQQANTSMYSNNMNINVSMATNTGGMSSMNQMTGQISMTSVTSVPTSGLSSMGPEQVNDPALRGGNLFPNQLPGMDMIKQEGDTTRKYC
Gal4-VP16 ctr = counter-screen for COUP-TFII antagonists: inhibitors of VP16; AID 687007; HEK293 Gal4-VP16 luciferase reporter, luminescence; shares compounds with COUP-TFII inh; inhibition, % at 8.5 µM; 25% of 2,500 active; in the data active means inhibition above about 13%
COUP-TFII conf = confirmation of human COUP-TFII (NR2F2) inhibitors. HEK293 NGFI-A luciferase reporter, luminescence. shares compounds with COUP-TFII inh. inhibition, % at 8.5 µM. AID 687008. 45% of 2,500 active;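 active means mean inhibition over three repeats above a set limit taken from the earlier primary screen, cut at about 38% in these data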;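 further: 100% = cells given the luciferase reporter alone without the COUP-TF2 vector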
Numbers without * were called inactive; . = no result shown.

SMILES	COUP-TFII inh	LRH-1 inv ag	SRC3 inh	NCOA1 inh	Efflux pump mplx	SRC2 inh	Gal4-VP16 ctr	COUP-TFII conf
COc1ccc(S(=O)(=O)N/N=C\c2ccc3c(c2)OCO3)c(OC)c1	48*	15	6	4	0	34	-5	27
COC(=O)[C@@H](NC(=O)NCc1ccc(F)cc1)C(C)C	-9	4	3	-1	0	-2	.	.
CCOCCCn1c(SCC(=O)Nc2cccc(S(=O)(=O)NC3=NCCCCC3)c2)nc2ccccc2c1=O	-4	-1	1	9	0	18	.	.
Cc1ccc(S(=O)(=O)N2CCc3ccccc3CC2)cc1	66*	49	29	23	.	11	5	50*
CNS(=O)(=O)c1ccc(N2CCCC2)c([N+](=O)[O-])c1	-16	7	21	9	0	2	.	.
CC(C)c1ccc(-c2nc3ccccc3s2)cc1	89*	82*	87*	82*	0	80*	68*	98*
N#Cc1ccc(-c2ccc(OCC(=O)Nc3cccnc3)cc2)cc1	47*	37	-8	-15	0	53*	-4	23
CC(=O)OC[C@]12CC[C@H]3[C@@](C)(CC[C@H]4C(C)(C)CCC[C@]34C)[C@@H]1CC(C1=CC(=O)OC1O)O2 (some centres undefined)	82*	103*	85*	80*	.	80*	93*	105*
Cc1ccc(S(=O)(=O)NC2(C(F)(F)F)C(=O)Nc3c2c(=O)n(C)c(=O)n3C)cc1 (centres undefined)	-5	14	11	0	0	5	.	.
CN1/C(=C\C(=O)C[n+]2ccc3ccccc3c2)C(C)(C)c2ccccc21	79*	61	51	16	.	4	17*	52*
O=C(CCCOc1ccccc1)Nc1cccnc1	-11	-13	6	-5	0	2	.	.
O=C(CSc1nc2ccccc2s1)N/N=C/c1ccccc1C(=O)O	43*	24	17	-5	0	22	-5	17
Cc1nc(SCc2cccc(C(=O)O)c2)nc2c1CCCC2	52*	-43	-47	-48	0	53*	23*	4
COc1ccc(CCNC(=O)/C=C/C(=O)O)cc1OC	6	8	6	0	0	18	.	.
Nc1nonc1C(=O)NCCNCc1cc(Br)ccc1OCc1ccccc1F	66*	12	15	3	0	17	19*	26
CCN(CC)C(=O)CSc1nnc(-c2ccccc2)n1N	0	-4	20	-15	0	-3	.	.
O=[N+]([O-])c1nn(-c2ccc3c(c2)OCCO3)n(O)c1=Nc1ccccc1	91*	94*	85*	76*	-1	84*	-105	35
CN1C(=O)/C(=C\c2ccccc2F)Sc2ccc(C(=O)NC3CCN(Cc4ccccc4)CC3)cc21	41*	29	19	10	0	20	-2	20
COc1ccc(-c2cc(C(=O)Nc3cccc(O)c3)no2)cc1	50*	-42	-30	-33	0	9	-7	8
CCN(c1ccccc1)S(=O)(=O)c1cc(C(=O)Nc2ccc(F)c(F)c2)ccc1F	44*	34	12	14	0	3	-9	28
CCCCCOCC1CC(C/C(C)=N/NC(N)=O)(C(=O)OCC)C(=O)O1 (centres undefined)	9	6	17	8	0	-20	.	.
O=C(/C=C/c1ccco1)Nc1cccc(S(=O)(=O)N2CCOCC2)c1	1	-28	-9	-4	0	4	.	.
OCCC1CN(Cc2cc3ccccc3o2)CCN1Cc1ccc(F)cc1 (centres undefined)	-24	-2	4	2	0	-51	.	.
CCCC(=O)N1CCC1(C)C(=O)Nc1cccc(F)c1 (centres undefined)	.	-7	-7	-3	.	.	.	.
O=C(NC(Nc1nc2ccc([N+](=O)[O-])cc2s1)(C(F)(F)F)C(F)(F)F)c1ccccc1Cl	75*	98*	74*	73*	0	-7	18*	74*
SMILES	COUP-TFII inh	LRH-1 inv ag	SRC3 inh	NCOA1 inh	Efflux pump mplx	SRC2 inh	Gal4-VP16 ctr	COUP-TFII conf
Cc1nn(C)c(C)c1CN(C)S(=O)(=O)c1ccc2ccccc2c1	61*	39	17	14	0	25	2	66*
Cc1cc(/C=C2\SC(=S)N(C)C2=O)c(C)n1-c1ccccc1O	43*	-2	-7	-14	0	13	-107	13
Cc1ccc(S(=O)(=O)N2CCN(C(=O)CC(C)n3cncn3)CC2)cc1 (centres undefined)	25	3	10	0	0	-3	.	.
Cc1ccc(C(=O)NCC(=O)OCCCOC(=O)CNC(=O)c2ccc(C)cc2)cc1	6	-12	-16	-21	0	-40	.	.
Cc1ccc(C(=O)COC(=O)CN2C(=O)C3C4CCC(C4)C3C2=O)cc1[N+](=O)[O-] (centres undefined)	2	-3	-6	11	0	25	.	.
COc1ccc(OC)c(CC(=O)Nc2ccc3c(c2)c(=O)n(C)n3Cc2cccc(C(F)(F)F)c2)c1	83*	-7	2	2	.	58*	-9	5
CCN(CC)S(=O)(=O)c1ccc(N2CCOCC2)c(NC(=O)CC(C)(C)C)c1	13	-13	-1	13	0	1	.	.
O=C(NCc1cccnc1)c1c[nH]c2cc3c(cc2c1=O)OCCO3	39*	-15	-4	-13	0	-44	-117	30
COc1cccc(CN2CCNC(=O)C2CC(=O)NCCc2cccc(C)n2)c1OC (centres undefined)	10	14	10	9	0	-7	.	.
Cc1nn(C)c(C(=O)NCc2ccc(Cl)cc2)c1Cl	61*	40	26	21	0	18	1	44*
Cc1ccc(S(=O)(=O)NCc2ccc(C(=O)N3CCN(c4ccc([N+](=O)[O-])cc4)CC3)cc2)cc1	55*	32	44	17	0	9	7	66*
CSc1cccc(NC(=O)CN(Cc2ccc(Cl)cc2)S(C)(=O)=O)c1	-8	10	-18	10	0	-13	.	.
Cc1cccc(C)c1NC(=O)CN(C)C(=O)C1CCN(c2ncnc3sc(C)c(C)c23)CC1	-2	9	9	6	0	15	.	.
Cc1ccc(CN2C(=O)S/C(=C\c3ccccc3OCC(=O)O)C2=O)cc1	5	-6	18	-8	0	-8	.	.
CCCCCCn1c(NCC)nc2c1c(=O)n(C)c(=O)n2C	57*	45	30	25	0	11	11	49*
CC1C/C(=C/c2ccncc2)C(=O)/C(=C/c2ccncc2)C1 (centres undefined)	87*	45	-24	-303	0	74*	82*	97*
COc1ccc(C2=NO[C@@H]3C(=O)N(c4cccc(C)c4C)C(=O)[C@H]23)cc1OC	-14	-12	8	-7	0	-24	.	.
Cc1cc(NC(=O)CSCC(=O)N(C)Cc2ccc(Cl)c(Cl)c2)no1	5	9	5	-9	0	19	.	.
COc1cccc(S(=O)(=O)NCc2ccc(C(=O)Nc3ccc(Cl)c(Cl)c3)cc2)c1	64*	13	-11	9	0	-7	-9	23
COCCCNc1nc2c(-c3ccc(C)cc3)nnn2c2ccccc12	-45	-36	-106	-164	0	-65	.	.
Cc1ccc(C(CNS(=O)(=O)c2cc(F)ccc2F)N2CCN(C)CC2)cc1 (centres undefined)	10	8	3	7	.	-34	.	.
